The campaign covered roughly 39,000 compounds. About 1,500 (3.8%) were called active. For the sample, actives were picked, then their nearest neighbours and some compounds at random.

The subject of this experiment is HSkMC (human skeletal muscle cells). As to the kind of experiment: cytotoxicity call (relative viability < 0.9). The conditions noted are these: 10 µM.
Regarding `Cc1ccc(OC(=O)N(C)C[C@@H]2OCc3ccccc3-c3c(n(C)c4ccccc34)C(=O)N([C@@H](C)CO)C[C@H]2C)cc1`, the cytotoxicity call is “inactive”. The same measure for `Cc1cc(O)c2c(=O)c3c(O)cc(O)c4c5c(O)cc(O)c6c(=O)c7c(O)cc(C)c8c1c2c(c34)c(c78)c65`: “active”. The same measure for `Cc1nc(-c2ccc(-c3ccc(C(=O)N4CCc5cc6c(cc54)C4(CCN(C)CC4)CO6)cc3)c(C)c2)no1`: “active”; for `Cc1noc(C)c1CN1CCNCC1`: “inactive”; for `COC(=O)[C@@H](N)CCCNC(N)=N[N+](=O)[O-]`: “inactive”. `CCCCCCCCCc1ccc(O)cc1`: the cytotoxicity call was “active”.

Consider `NSC(=S)N1CCCC1`, for which the cytotoxicity call is “inactive”.

With `C=CCN1C(=O)NC(=O)/C(=C/c2ccco2)C1=O`, the cytotoxicity call is “active”. The same measure for `Br.CC(Cc1ccc(O)cc1)NCC(O)c1cc(O)cc(O)c1` (stereo not drawn): “inactive”.

In the case of `CC(=O)OC1CC2(C)C(c3ccoc3)CC3OC32C2(C)C(=O)C(O)=C3C(C)(C)C(=O)C=CC3(C)C12` (stereo not drawn), the cytotoxicity call is “active”. The value for `COCC(=O)N1[C@@H]2c3ccc(C4=CCCC4)c(=O)n3C[C@H]1[C@H](CO)[C@H]2C(=O)OC` was “inactive”.

With `O=C1N[C@@H]2C(=C[C@H](O)[C@@H](O)[C@H]2O)c2cc3c(c(O)c21)OCO3`, the cytotoxicity call was “active”.

With `COC1C(O)C(C)OC(OC2CCC3(C=O)C(CCC4C3CCC3(C)C(C5=CC(=O)OC5)CCC43O)C2)C1O` (stereo not drawn), the cytotoxicity call is “active”.

As to `CC1=C2CC3C(CC=C4CC(O)CCC43C)C2CCC12OC1CC(C)CNC1C2C` (stereo not drawn), the cytotoxicity call is “inactive”. For the compound `[N-]=[N+]=CC(=O)OCC(N)C(=O)O` (stereo not drawn), the cytotoxicity call was “inactive”.

Consider `CN(C)C(=O)Oc1ccc[n+](C)c1.[Br-]`, for which the cytotoxicity call was “inactive”. The value for `FCCN1C[C@H]2CCN[C@H]2C1` was “inactive”; that for `OCCN[C@@H]1c2ccccc2[C@H]2CNC[C@H]21` was “inactive”. The same measure for `CCOC1OC2OC3(C)CCC4C(C)CCC(C1C)C24OO3` (stereo not drawn): “inactive”; for `C=C(C)[C@H]1CN[C@H](C(=O)O)[C@H]1CC(=O)O`: “inactive”; for `CC(C)(C#N)O[C@@H]1O[C@H](CO)[C@@H](O)[C@H](O)[C@H]1O`: “inactive”. For `Cc1ccc(OC(=O)N(C)C[C@@H]2OCc3ccccc3-c3c(n(C)c4ccccc34)C(=O)N([C@H](C)CO)C[C@@H]2C)cc1`, the cytotoxicity call was “inactive”. The same measure for `N[C@H]1C[C@H]1c1ccccc1`: “inactive”; for `C=C(CCCCCCCCCCCCCCCC)OOC[C@@H](COP(=O)(ON)O[C@@H]1[C@H](O)[C@H](O)[C@@H](OP(=O)(O)ON)[C@H](OP(=O)(O)ON)[C@H]1O)OOC(=C)CC/C=C/C/C=C/C/C=C/C/C=C/CCCCC` (stereo partly drawn): “inactive”. The value for `CCC(C)C1OC2(C=CC1C)CC1CC(CC=C(C)C(OC3CC(OC)C(OC4CC(OC)C(O)C(C)O4)C(C)O3)C(C)C=CC=C3COC4C(O)C(C)=CC(C(=O)O1)C34O)O2` (stereo not drawn) [ABAMECTIN (avermectin B1a shown) ] was “inactive”.

In the case of `CC12CCC3C(CC=C4CC(O)CCC43C)C1CCC2=O` (stereo not drawn), the cytotoxicity call is “inactive”. The value for `CCn1nc(-c2cccnc2)nc2c(=O)n(C)c(=O)nc1-2` was “active”; that for `O=C(CBr)N1CC([N+](=O)[O-])([N+](=O)[O-])C1` was “inactive”. The value for `O=C(NC(=O)c1c(F)cccc1F)Nc1ccc(Cl)cc1` was “inactive”; that for `N#C[C@H](O[C@@H]1O[C@H](CO[C@@H]2O[C@H](CO)[C@@H](O)[C@H](O)[C@H]2O)[C@@H](O)[C@H](O)[C@H]1O)c1ccccc1` was “inactive”; that for `C#CC1(O)CCC2C3CCC4=CC(=O)CCC4(C)C3CCC21C` (stereo not drawn) was “inactive”.

For the compound `O=c1cccc2n1C[C@@H]1C[C@H]2CN(CCO)C1`, the cytotoxicity call is “inactive”. The value for `CC1OC(OC2CC(O)C3(CO)C4C(O)CC5(C)C(C6=CC(=O)OC6)CCC5(O)C4CCC3(O)C2)C(O)C(O)C1O.O.O.O.O.O.O.O.O` (stereo not drawn) was “active”; that for `C[C@]12CCC(=O)C[C@@H]1CC[C@@H]1[C@@H]2CC[C@]2(C)C(=O)CC[C@@H]12` [5alpha-ANDROSTAN-3,17-DIONE ] was “inactive”; that for `CC(CO)NC(=O)C1C=C2c3cccc4[nH]cc(c34)CC2N(C)C1.O=C(O)C=CC(=O)O` (stereo not drawn) was “inactive”. Regarding `N#C[C@]1(O)CN2CCC1CC2`, the cytotoxicity call was “inactive”.

As to `C1C[C@@H]2C[C@@H]2N1`, the cytotoxicity call is “inactive”. The same measure for `Cc1ccc(N2CCO[C@@H]3CNCC[C@H]3C2)nn1`: “inactive”; for `C=C(C)[C@@H]1CCC(C)=C[C@H]1c1c(OC)cc(C)cc1OC`: “inactive”.

For `O=C(NC(O)C(Cl)(Cl)Cl)NC(O)C(Cl)(Cl)Cl` (stereo not drawn), the cytotoxicity call is “inactive”.

On to `[O-][n+]1ccccc1[S][Zn][S]c1cccc[n+]1[O-]`, for which the cytotoxicity call was “active”. The same measure for `CN1[C@@H](CO)[C@@H]2c3ccccc3NC[C@@H]21`: “inactive”. The same measure for `O=C1CO[C@H]2CNC[C@@H]2N1CC1CCCC1`: “inactive”.

On to `CN(C)C(=O)C(CCN1CCC(O)(c2ccc(Cl)cc2)CC1)(c1ccccc1)c1ccccc1.Cl`, for which the cytotoxicity call is “inactive”. Turning to `CC1(C)C(=O)C=CC2(C)C1CC(O)C1(C)C2CCC2(C)C(c3ccoc3)OC(=O)C3OC321` (stereo not drawn), the cytotoxicity call is “inactive”.

Take `CCCCCCCCCC(=O)O[C@@H]1[C@@H](C)[C@@]2(O)[C@@H](C=C(CO)C[C@]3(O)C(=O)C(C)=C[C@@H]23)[C@@H]2C(C)(C)[C@]12OC(=O)CCCCCCCCC`: the cytotoxicity call was “inactive”. In the case of `COC(=O)[C@]1(Cc2ccccc2N=[N+]=[N-])N=C(c2ccc(OCCCO)cc2)O[C@@H]1c1ccccc1CN=[N+]=[N-]`, the cytotoxicity call is “inactive”. The same measure for `C=C1[C@@H](C)[C@H]2[C@H](Cc3ccccc3)NC(=O)[C@]23[C@H](OC(C)=O)/C=C/[C@](C)(O)C(=O)[C@@H](C)C/C=C/[C@H]3[C@@H]1O`: “active”. `O=[N+]([O-])c1ccc(N(CCO)CCO)c2c1no[n+]2[O-]`: the cytotoxicity call was “active”.

Consider `C1COC2(CCOCC2)CN1`, for which the cytotoxicity call was “inactive”.

In the case of `CC(=O)[C@]12[C@@H]3CC=C[C@H]1N2CC3` (stereo partly drawn), the cytotoxicity call was “inactive”.

`O=C1C=C2C=CC3CC2(O1)C1CCCCN31` (stereo not drawn): the cytotoxicity call is “inactive”. The value for `CC(=O)O.Cc1cc2c(C(C)C)c(O)c(O)c(C=O)c2c(O)c1-c1c(C)cc2c(C(C)C)c(O)c(O)c(C=O)c2c1O` was “inactive”; that for `CC(C)c1ccc2[nH]c(=O)c(CCN)cc2c1` was “inactive”; that for `O=C1CCN(C(=O)C2CCC2)CC1` was “inactive”. The same measure for `C[C@]12CC/C(=N\OCCN)C[C@@H]1C(=O)C[C@@H]1[C@@H]2CC[C@]2(C)C(=O)CC[C@@H]12`: “active”; for `CCNS(=O)(=O)C(F)(F)C(F)(F)C(F)(F)C(F)(F)C(F)(F)C(F)(F)C(F)(F)C(F)(F)F`: “inactive”; for `CC(=O)O[C@H]1C[C@@H]2CC[C@@H]3[C@H](CC[C@@]4(C)[C@H]3C[C@H]([N+]3(C)CCCCC3)[C@@H]4OC(C)=O)[C@@]2(C)C[C@@H]1[N+]1(C)CCCCC1`: “inactive”. `COc1ccn(C)c(=O)c1C#N`: the cytotoxicity call was “inactive”.

`Cc1cccc(N2CCNCC2)n1`: the cytotoxicity call is “inactive”. The same measure for `CCCCCCCCCCCCCCCC[N+](C)(C)C.[Br-]`: “active”. As to `CCCCC[C@H]1C(=O)O[C@H](C)[C@H](NC(=O)c2cccc(NC=O)c2O)C(=O)O[C@@H](C)[C@@H]1OC(=O)CC(C)C`, the cytotoxicity call was “inactive”. The same measure for `CNc1ccccc1C(=O)O`: “inactive”; for `COc1cc(CCN)ccc1O`: “inactive”.

Turning to `Nc1ccc2c(c1)Cc1ccccc1-2`, the cytotoxicity call is “inactive”. The same measure for `O=c1[nH]c(=O)n(Cl)c(=O)n1Cl`: “inactive”; for `C=CCC1(C(C)CCC)C(=O)N=C([S-])NC1=O.[Na+]` (stereo not drawn): “inactive”; for `COC(=O)C[C@H]1CC[C@@H]2NC[C@H](O)COC[C@H]2O1`: “inactive”. Regarding `O=C(Cc1ccccc1)c1ccccc1`, the cytotoxicity call is “inactive”.

Consider `Cn1cc([C@@]23C[C@]2(C)COC3=O)cn1`, for which the cytotoxicity call was “inactive”. Regarding `N[C@@H](Cc1ccc(O)cc1)C(=O)NCC(=O)NCC(=O)O`, the cytotoxicity call is “inactive”. The same measure for `Cc1ccc(OC(=O)N(C)C[C@H]2OCc3ccccc3-c3c(n(C)c4ccccc34)C(=O)N([C@@H](C)CO)C[C@@H]2C)cc1`: “inactive”; for `Cc1nc([N+](=O)[O-])c(N2CCNCC2)[nH]1`: “inactive”; for `CCCCCCCCCCCCCCCC[n+]1ccccc1`: “active”.

For `COC(=O)[C@]1(Cc2ccccc2CN=[N+]=[N-])N=C(c2ccc(OCCCO)cc2)O[C@@H]1c1ccccc1N=[N+]=[N-]`, the cytotoxicity call is “inactive”.

For `CCN1C[C@@]2(C)CC[C@H](OC)C34[C@@H]2[C@H](O)[C@]2(OCO[C@@]25C[C@H](OC)[C@H]2C[C@]3(O)[C@@H]5[C@H]2O)[C@@H]14`, the cytotoxicity call is “inactive”. The same measure for `CNC(=O)Oc1cccc2ccccc12`: “inactive”.

Turning to `CN1C[C@H](C(=O)N[C@]2(C)O[C@@]3(O)[C@@H]4CCCN4C(=O)[C@H](Cc4ccccc4)N3C2=O)C=C2c3cccc4[nH]cc(c34)C[C@H]21`, the cytotoxicity call was “inactive”. The value for `Oc1ccccc1-c1ccccc1O` was “inactive”; that for `O=C1C=C2C(=CCO[C@@H]2O)O1` was “inactive”; that for `CC1OC(OC2C(O)C(O)C(O)C(O)C2O)C(N)CC1NC(=N)C(=O)O.Cl` (stereo not drawn) was “inactive”. The same measure for `CN1CC[C@]2(CCCO2)C1`: “inactive”; for `CC1CCC2(NC1)OC1CC3C4CC=C5CC(O)CCC5(C)C4CCC3(C)C1C2C` (stereo not drawn): “inactive”. With `NCCc1ccc(S(N)(=O)=O)cc1`, the cytotoxicity call was “inactive”. The value for `CNC(=O)Oc1ccc2c(c1)C1(C)CCN(C)C1N2C.O=C(O)c1ccccc1O` (stereo not drawn) was “inactive”; that for `CC1=C(O)C(=O)C=C2C1=CC=C1C2(C)CCC2(C)C3CC(C)(C(=O)O)CCC3(C)CCC12C` (stereo not drawn) was “active”.

In the case of `CCC(=O)CCCCC[C@@H]1NC(=O)[C@H]2CCCCN2C(=O)[C@H]([C@@H](C)CC)NC(=O)[C@H](Cc2cn(OC)c3ccccc23)NC1=O`, the cytotoxicity call was “active”. The same measure for `C1CCN(C[C@H]2CO[C@]3(CNCCOC3)C2)C1`: “inactive”; for `COc1ccc(O)c(C(C)(C)C)c1`: “inactive”. As to `CC1(C)S[C@@H]2[C@H](N)C(=O)N2[C@H]1C(=O)O`, the cytotoxicity call was “inactive”.

`COC1C(O)C(C)OC(OC2CCC3(C)C4CCC5(C)C(C6=CC(=O)OC6)CCC5(O)C4CCC3(O)C2)C1O` (stereo not drawn): the cytotoxicity call is “inactive”. Regarding `CCN(Cc1ccc(Cl)nc1)C(=C[N+](=O)[O-])NC`, the cytotoxicity call is “inactive”. The value for `Cc1ccc2[nH]cc(C[C@@H](C)N)c2c1` was “inactive”.

The record behind these values is the antibiotic and cytotoxicity screens of Wong et al. (2023).
